Calls of active or inactive are those of the source.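 How the source made its calls: active means IC50, the dose giving half inhibition, at or below 10 µM; inconclusive means IC50 above 10 µM up to 20 µM; inactive means IC50 over 20 µM.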
The molecules below were run against Ubiquitin-like modifier-activating enzyme 1 (Homo sapiens) (UniProt P22314) (assay: inhibition of ubiquitin E1 thioester formation – biochemical, gel-based, fluorescent Ub (AID 1347406)). Conditions: fluorescent Ub gel imaging.
Ubiquitin-like modifier-activating enzyme 1 (Homo sapiens), sequence (P22314 whole entry, looked up): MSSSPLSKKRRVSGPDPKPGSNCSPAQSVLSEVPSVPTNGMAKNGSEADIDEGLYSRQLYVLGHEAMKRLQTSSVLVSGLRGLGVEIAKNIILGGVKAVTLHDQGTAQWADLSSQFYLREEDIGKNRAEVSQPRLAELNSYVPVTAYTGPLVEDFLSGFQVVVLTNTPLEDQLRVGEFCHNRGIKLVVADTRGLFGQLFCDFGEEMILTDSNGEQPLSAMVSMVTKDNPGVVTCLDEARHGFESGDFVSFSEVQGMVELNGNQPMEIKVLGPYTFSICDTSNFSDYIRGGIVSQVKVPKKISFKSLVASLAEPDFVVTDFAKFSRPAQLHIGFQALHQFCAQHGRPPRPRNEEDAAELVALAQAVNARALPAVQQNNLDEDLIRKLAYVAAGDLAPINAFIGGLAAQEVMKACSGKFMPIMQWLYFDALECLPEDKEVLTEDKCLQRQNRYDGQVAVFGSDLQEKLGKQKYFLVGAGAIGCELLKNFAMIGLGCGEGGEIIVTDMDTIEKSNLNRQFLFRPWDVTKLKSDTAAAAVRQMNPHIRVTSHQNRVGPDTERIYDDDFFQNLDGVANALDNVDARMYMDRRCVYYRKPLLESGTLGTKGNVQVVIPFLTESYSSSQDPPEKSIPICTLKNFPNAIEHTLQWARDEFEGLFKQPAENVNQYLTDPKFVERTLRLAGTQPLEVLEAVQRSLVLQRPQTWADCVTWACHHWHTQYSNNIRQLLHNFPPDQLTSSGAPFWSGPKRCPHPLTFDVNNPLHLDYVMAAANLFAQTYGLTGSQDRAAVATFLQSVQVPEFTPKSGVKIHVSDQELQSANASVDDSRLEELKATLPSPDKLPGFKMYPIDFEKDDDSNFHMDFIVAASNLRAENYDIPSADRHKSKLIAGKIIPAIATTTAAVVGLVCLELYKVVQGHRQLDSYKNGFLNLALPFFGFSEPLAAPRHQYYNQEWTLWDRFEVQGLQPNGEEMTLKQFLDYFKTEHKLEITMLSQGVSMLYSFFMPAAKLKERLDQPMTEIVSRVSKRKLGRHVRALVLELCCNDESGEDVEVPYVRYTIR

outcome, inactive:
CN(CCC(=O)C=Cc1ccc(Cl)c(Cl)c1)CCc1ccc2c(c1)OCO2 inactive; >50 µM
CCOc1ccc2nc3cc(NC(=O)c4ccco4)ccc3c(N)c2c1 inactive; >50 µM
CNc1ccccc(C(=O)C=Cc2ccc3c(c2)OCO3)c1=O inactive; >50 µM
CCNc1ccc(Br)cc(C(=O)/C=C/c2c(Cl)cccc2Cl)c1=O inactive; >50 µM
CCCCCCCCCOc1ccc(C#CC(=O)O)cc1
NCCCSc1nc2c(c(=O)n1Cc1ccccc1)C1(CCCCC1)Cc1ccccc1-2 inactive; >50 µM
CCOC(=O)c1c(NC(=O)CCC(=O)O)sc(C)c1-c1ccc(CC(C)C)cc1 inactive; >50 µM

— PubChem BioAssay AID1347406
